Compounds without any hit were thinned out: in the full panel of roughly 83,000, 20% have a hit.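 Percent growth is the endpoint: 0 to 100 indicates growth inhibition (40 means 60% inhibition), 0 means no net growth, and negative values indicate cell death.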 Active and inactive are the calls of the source. Rule for the calls: active = growth percent below 10; inactive = the rest.
test system: T-47D breast; assay: NCI-60 one-dose screen, 48 h (100 = growth as untreated, 0 = no growth, -100 = all killed); details: 10 µM unless noted

Row | Compound | growth
1 | CC(C)CCC[C@@H](C)[C@H]1CC[C@H]2[C@@H]3CC=C4c5sc(Nc6cc(C(F)(F)F)cc(C(F)(F)F)c6)nc5CC[C@]4(C)[C@H]3CC[C@]12C | 95.7% (inactive)
2 | N#CC1=C(N)Oc2c(sc3c(F)cccc23)C1c1ccc([N+](=O)[O-])cc1 (stereo unspecified) | -3.63% (active)
3 | c1ccc(-c2c(-c3ccccc3)[n+](Cc3ccc4ccccc4c3)cn2Cc2ccc3ccccc3c2)cc1 | -74.3% (active)
4 | O=C(CSc1nnnn1-c1ccccc1)Nc1ccc(Oc2ccccc2)cc1 | 90.9% (inactive)
5 | Cc1ccc2c(c1)nc(C)n2-c1ncnc2c1CC(C)c1cc(O)ccc1N2C (stereo unspecified) | 33.6% (inactive)
6 | Fc1ccc2[nH]cc(-c3nc(-c4c[nH]c5c(Cl)nccc45)cs3)c2c1 | 35.1% (inactive)
7 | COc1ccc(Oc2ccc(/C=C/C(=O)c3ccc(OC)c(OC)c3)cc2)cc1 | 60.8% (inactive)
8 | CCCCC#Cc1c(I)n(C2OC(CO[Si](C)(C)C(C)(C)C)C3OC(C)(C)OC32)c(=O)n(C(=O)c2ccccc2)c1=O (stereo unspecified) | -10.1% (active)
9 | O=C(N/N=C/c1ccc(Cl)cc1)c1ccc(NC(=O)c2ccccn2)cc1 | 52.1% (inactive)
10 | COc1cc(-c2cc(-c3ccc(Nc4nc(Nc5ccc(Cl)cc5)nc(Nc5ccc(Cl)cc5)n4)cc3)no2)cc(OC)c1OC | 45.9% (inactive)
11 | NCCCNc1nc2ccccc2c2c(=O)c3cc(Cl)ccc3sc12 | -6.77% (active)
12 | Cc1ccc(OCCOCCOCCOCCOCCOc2ccc(C)n(O)c2=S)c(=S)n1O | 15.1% (inactive)
13 | CC1(C)CC(=O)C2=C(C1)C(c1ccc(Cl)cc1)n1ncc(C#N)c1N2 (stereo unspecified) | 85.8% (inactive)
14 | CN(C)/C(N)=N/N=C(\c1ccccc1)c1ccccn1 | 110% (inactive)
15 | c1ccc(Nc2nc3c(s2)CCc2c[nH]cc2-3)nc1 | 11% (inactive)
16 | COc1cc2c(cc1OCCCN1CCN(C(=S)SCCC(C#N)(c3ccccc3)c3ccccc3)CC1)N=C[C@@H]1CCCN1C2=O | -50.5% (active)
17 | O=C(NCCCCCCNC(=O)OCc1ccc2c(Cl)cc(Cl)c(O)c2n1)OCc1ccc2c(Cl)cc(Cl)c(O)c2n1 | -48.5% (active)
18 | O=C(/C=C/c1ccccc1)N(C1CCCCC1)C1CCCCC1 | 69.2% (inactive)
19 | C=CCn1cc(-c2nc3ccccc3s2)c2cc(-c3ccc4c5c(cccc35)C(=O)N(CCO)C4=O)ccc21 | 78.1% (inactive)
20 | COc1cc(/C=C/C(=O)c2cccc(-n3cc(-c4ccc(Cl)cc4)[nH]c3=O)c2)ccc1O | 62.2% (inactive)
21 | O=C1Nc2ccc(Cl)cc2/C1=C/c1ccc[nH]1 | 13% (inactive)
22 | Cn1c2ccccc2c2c3c(c4c5cc(Br)ccc5n(C)c4c21)C(=O)N(O)C3=O | -11.2% (active)
23 | O=S(=O)(NCCNc1nccc(-c2c(-c3ccc(F)c(O)c3)nc3sccn23)n1)c1ccc(Cl)cc1 | 2.76% (active)
24 | Cc1ccc(OCCOCCOCCOc2ccc(C)n(O)c2=S)c(=S)n1O | 14% (inactive)
25 | C[C@@H]1NC(=O)[C@H](Cc2ccccc2)N(Cc2cccnc2)C1=O | 94.6% (inactive)
26 | C=CC(CC(c1ccccc1)(c1ccccc1)c1ccccc1)N(CC)CC (stereo unspecified) | 59.3% (inactive)

test system: BT-549 breast; assay: as above; details: 10 µM unless noted

Row | Compound | growth
27 | COc1ccc(/C=N/NC(=O)Cn2c(-c3ccc(S(C)(=O)=O)cc3)nc3ccccc32)cc1 | 103% (inactive)
28 | CN(C)CCCn1c2c(c3ccncc3c1=O)C(=O)c1ccccc1-2 | 3.87% (active)
29 | OC1(c2ccccc2)c2ccccc2N(c2ccccc2)c2ccc(Cl)cc21 (stereo unspecified) | -78.7% (active)
30 | CC1(/C=C/c2ccc(-c3ccccc3)cc2)CCn2cnc3ncnc(c32)N1O (stereo unspecified) | 17% (inactive)
31 | C=C1C(=O)O[C@H]2[C@H]1CC/C(COC(=O)/C=C\C(=O)NCc1ccc(Cn3c(=O)sn(CCCCl)c3=O)cc1)=C\CC[C@@]1(C)O[C@@H]21 | 88.2% (inactive)
32 | C#Cc1cccc(NC(=O)C2CCCCN2C(=O)CCl)c1 (stereo unspecified) | -55.9% [8.25 µM] (active)
33 | O=C1CCCC1[n+]1ccccc1 (stereo unspecified) | 84.3% (inactive)
34 | N#C/C(=C\c1ccc(-c2cccc(Cl)c2)o1)C(=O)Nc1ncc(Cc2ccc(Cl)cc2)s1 | 72.9% (inactive)
35 | O=S(O)c1cc(Cl)cc(Cl)c1OCc1ccccc1 | 107% (inactive)
36 | O=C(C1=Cc2cc3ccccc3n2Cc2cnnn21)c1ccc(F)cc1 | 94.9% (inactive)
37 | CC(C)Cc1nc(Nc2ccccc2)[nH]c(=O)c1C#N | 39% (inactive)
38 | C[N+]1=C(/C=C/c2ccccc2Cl)C(C)(C)c2ccccc21 | 109% (inactive)
39 | CSc1ccc(N2C(=N)C(=S)N(c3ccc(C)cc3)C2=O)cc1 | 72.2% (inactive)
40 | CC[C@H](Nc1nc(N)nc(C)c1C#N)c1nc2cccc(CN(C)c3ncc(C(=O)NO)cn3)c2c(=O)n1-c1ccccc1 | 34.6% (inactive)
41 | CC(C)CCC[C@@H](C)[C@H]1CC[C@H]2[C@@H]3CC=C4c5sc(Nc6cc(C(F)(F)F)cc(C(F)(F)F)c6)nc5CC[C@]4(C)[C@H]3CC[C@]12C | 98.9% (inactive)
42 | N#CC1=C(N)Oc2c(sc3c(F)cccc23)C1c1ccc([N+](=O)[O-])cc1 (stereo unspecified) | -48.3% (active)
43 | c1ccc(-c2c(-c3ccccc3)[n+](Cc3ccc4ccccc4c3)cn2Cc2ccc3ccccc3c2)cc1 | -82% (active)
44 | O=C(CSc1nnnn1-c1ccccc1)Nc1ccc(Oc2ccccc2)cc1 | 112% (inactive)
45 | Cc1ccc2c(c1)nc(C)n2-c1ncnc2c1CC(C)c1cc(O)ccc1N2C (stereo unspecified) | 40.8% (inactive)
46 | Fc1ccc2[nH]cc(-c3nc(-c4c[nH]c5c(Cl)nccc45)cs3)c2c1 | 75.1% (inactive)

Row | Compound | growth
47 | COc1ccc(Oc2ccc(/C=C/C(=O)c3ccc(OC)c(OC)c3)cc2)cc1 | 85.3% (inactive)
48 | CCCCC#Cc1c(I)n(C2OC(CO[Si](C)(C)C(C)(C)C)C3OC(C)(C)OC32)c(=O)n(C(=O)c2ccccc2)c1=O (stereo unspecified) | 27.5% (inactive)
49 | O=C(N/N=C/c1ccc(Cl)cc1)c1ccc(NC(=O)c2ccccn2)cc1 | 62.7% (inactive)
50 | COc1cc(-c2cc(-c3ccc(Nc4nc(Nc5ccc(Cl)cc5)nc(Nc5ccc(Cl)cc5)n4)cc3)no2)cc(OC)c1OC | 88.6% (inactive)
51 | NCCCNc1nc2ccccc2c2c(=O)c3cc(Cl)ccc3sc12 | 83% (inactive)
52 | Cc1ccc(OCCOCCOCCOCCOCCOc2ccc(C)n(O)c2=S)c(=S)n1O | 26% (inactive)
53 | CC1(C)CC(=O)C2=C(C1)C(c1ccc(Cl)cc1)n1ncc(C#N)c1N2 (stereo unspecified) | 103% (inactive)
54 | CN(C)/C(N)=N/N=C(\c1ccccc1)c1ccccn1 | 99.8% (inactive)
55 | c1ccc(Nc2nc3c(s2)CCc2c[nH]cc2-3)nc1 | 95.4% (inactive)
56 | COc1cc2c(cc1OCCCN1CCN(C(=S)SCCC(C#N)(c3ccccc3)c3ccccc3)CC1)N=C[C@@H]1CCCN1C2=O | -89.7% (active)
57 | O=C(NCCCCCCNC(=O)OCc1ccc2c(Cl)cc(Cl)c(O)c2n1)OCc1ccc2c(Cl)cc(Cl)c(O)c2n1 | -14.4% (active)
58 | O=C(/C=C/c1ccccc1)N(C1CCCCC1)C1CCCCC1 | 77.3% (inactive)
59 | C=CCn1cc(-c2nc3ccccc3s2)c2cc(-c3ccc4c5c(cccc35)C(=O)N(CCO)C4=O)ccc21 | 99.4% (inactive)
60 | COc1cc(/C=C/C(=O)c2cccc(-n3cc(-c4ccc(Cl)cc4)[nH]c3=O)c2)ccc1O | 26.3% (inactive)
61 | O=C1Nc2ccc(Cl)cc2/C1=C/c1ccc[nH]1 | 48.7% (inactive)
62 | Cn1c2ccccc2c2c3c(c4c5cc(Br)ccc5n(C)c4c21)C(=O)N(O)C3=O | 41.2% (inactive)
63 | O=S(=O)(NCCNc1nccc(-c2c(-c3ccc(F)c(O)c3)nc3sccn23)n1)c1ccc(Cl)cc1 | 29.9% (inactive)
64 | Cc1ccc(OCCOCCOCCOc2ccc(C)n(O)c2=S)c(=S)n1O | 50.4% (inactive)
65 | C[C@@H]1NC(=O)[C@H](Cc2ccccc2)N(Cc2cccnc2)C1=O | 73.2% (inactive)
66 | C=CC(CC(c1ccccc1)(c1ccccc1)c1ccccc1)N(CC)CC (stereo unspecified) | 64.4% (inactive)
